Assay results from PubChem BioAssay (NCI).
Compounds without any hit were thinned out: in the full panel of roughly 79,000, 15% have a hit. Calls of active or inactive are those of the source. Rule as the data show it: active = growth inhibition above about 70%; inactive = the rest.

Columns and labels:
[1] = NCI Yeast Anticancer Drug Screen. Data for the rad52 strain (AID 147);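 also: 0% = growth of vehicle-treated control cultures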; conditions: S. cerevisiae rad52 mutant growth inhibition, hits give high values
Outline: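 Screen used a yeast mutant impaired in DNA repair. After compound exposure, growth was measured. Values reflect inhibition compared with vehicle-treated cells.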

[2] = NCI Yeast Anticancer Drug Screen. Data for the wt1 strain (AID 149);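 also: 0% = growth of vehicle-treated wt1 cultures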; conditions: S. cerevisiae wt1 strain (SPY 50644) growth inhibition, hits give high values
Outline: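 wt1 strain grown with compound or vehicle; inhibition taken from the growth difference.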

[3] = NCI Yeast Anticancer Drug Screen. Data for the rad50EPP+ strain (AID 151);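 also: 0% = growth of vehicle-treated control cultures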; conditions: S. cerevisiae rad50 mutant strain, hits give high values
Outline: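 Exposing the rad50EPP+ strain to each compound, growth was compared with vehicle-only cultures to give inhibition.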

[4] = NCI Yeast Anticancer Drug Screen. Data for the mgt1 strain (AID 153); conditions: S. cerevisiae mgt1 mutant growth inhibition, hits give high values
Outline: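 Genetically defined yeast (mgt1) treated with compound; inhibition of growth expressed against vehicle-treated controls.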

[5] = NCI Yeast Anticancer Drug Screen. Data for the rad50 strain (AID 155);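 also: 0% = growth of vehicle-only cultures of the same strain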; conditions: S. cerevisiae rad50 strain growth inhibition, hits give high values
Outline: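 DNA repair mutant yeast, compound exposure, growth read-out; inhibition is taken relative to vehicle.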

[6] = NCI Yeast Anticancer Drug Screen. Data for the mec2-1 strain (AID 157); conditions: S. cerevisiae mec2-1 strain, hits give high values
Outline: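 Readout is yeast growth inhibition, normalised to vehicle-treated controls, in the mec2-1 strain exposed to compound.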

[7] = NCI Yeast Anticancer Drug Screen. Data for the rad14 strain (AID 159);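 also: 0% = growth of vehicle-treated control cultures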; conditions: S. cerevisiae rad14 strain growth inhibition, hits give high values
Outline: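 DNA repair-defective yeast, compound-exposed; % growth inhibition derived by comparison with vehicle-treated controls.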

[8] = NCI Yeast Anticancer Drug Screen. Data for the sgs1 mgt1 strain (AID 161);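 also: 0% = growth of cultures given vehicle only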; conditions: S. cerevisiae sgs1 mgt1 strain, hits give high values
Outline: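 Compounds are added to genetically altered yeast, and growth is compared with cultures given vehicle alone to give percent inhibition.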

[9] = NCI Yeast Anticancer Drug Screen. Data for the CLN2oe strain (AID 163);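 also: 0% = growth of vehicle-only control cultures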; conditions: S. cerevisiae CLN2oe strain, hits give high values
Outline: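 Values reflect how much compound exposure reduced yeast growth, referenced to vehicle-exposed cells. Assay organism is a strain with a defined genetic change affecting cell-cycle control.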

[10] = NCI Yeast Anticancer Drug Screen. Data for the cln2 rad14 strain (AID 165);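 also: 0% = growth equal to vehicle treated cultures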; conditions: S. cerevisiae cln2 rad14 strain, hits give high values
Outline: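 Relative to vehicle controls, growth inhibition of compound-treated cln2 rad14 yeast was recorded.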

[11] = NCI Yeast Anticancer Drug Screen. Data for the bub3 strain (AID 167); conditions: S. cerevisiae bub3 mutant strain, hits give high values
Outline: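 In this screen, a yeast mutant lacking normal mitotic checkpoint function is challenged with compound. Relative growth versus vehicle gives the inhibition value.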

[12] = NCI Yeast Anticancer Drug Screen. Data for the wt2 strain (AID 169);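 also: 0% = growth of vehicle-treated yeast cultures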; conditions: S. cerevisiae wt2 strain growth inhibition, hits give high values
Outline: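 Values express reduction in yeast growth under compound treatment, referenced to vehicle-treated cells.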

[13] = NCI Yeast Anticancer Drug Screen. Data for the mlh1 strain (AID 171);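 also: 0% = growth of vehicle-treated control cultures of the same strain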; conditions: S. cerevisiae mlh1 strain growth inhibition, hits give high values
Outline: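 Steps: expose the defined-mutant yeast strain to compound; expose a parallel culture to vehicle; measure growth; express compound effect as inhibition relative to the vehicle culture.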

[14] = NCI Yeast Anticancer Drug Screen. Data for the sgs1 strain (AID 173);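 also: 0% = growth of vehicle-only control cultures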; conditions: S. cerevisiae sgs1 mutant, hits give high values
Outline: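 Treat defined-mutant yeast with compound; measure growth; calculate inhibition relative to vehicle-treated cells.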

[15] = NCI Yeast Anticancer Drug Screen. Data for the mlh1 rad18 strain (AID 175); conditions: S. cerevisiae mlh1 rad18 strain growth inhibition, hits give high values
Outline: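 Test agents were incubated with a yeast strain of defined genotype (DNA damage repair defect). Inhibition of growth was derived by comparison with vehicle-exposed cultures.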

[16] = NCI Yeast Anticancer Drug Screen. Data for the rad18 strain (AID 177); conditions: S. cerevisiae rad18 mutant growth inhibition, hits give high values
Outline: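 A genetically defined yeast mutant impaired in DNA damage repair was treated with test compounds, then its growth was measured against cultures receiving vehicle alone.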

[17] = at 5.0 µM (retest, dose inferred, filed as 0.5)
[18] = at 50.0 µM (retest, dose inferred, filed as 5.0)

Measured: growth inhibition

O=c1cccccc1[O-].O=c1cccccc1[O-].O=c1cccccc1[O-].[Eu+3]
active: [1]; at 33.0 µM 97% | [1]; at 100.0 µM 97% | [2]; at 33.0 µM 97% | [2]; at 100.0 µM 97% | [3]; at 33.0 µM 95% | [3]; at 100.0 µM 96% | [4]; at 33.0 µM 97% | [4]; at 100.0 µM 98% | [5]; at 11.0 µM 71% | [5]; at 33.0 µM 97% | [5]; at 50.0 µM 92.5% | [5]; at 100.0 µM 93% | [6]; at 33.0 µM 90% | [6]; at 50.0 µM 91.7% | [6]; at 100.0 µM 98% | [7]; at 33.0 µM 98% | [7]; at 100.0 µM 98% | [8]; at 50.0 µM 89.7% | [9]; at 33.0 µM 92% | [9]; at 100.0 µM 98% | [10]; at 50.0 µM 86.7% | [11]; at 33.0 µM 96% | [11]; at 50.0 µM 92.8% | [11]; at 100.0 µM 98% | [12]; at 33.0 µM 99% | [12]; at 100.0 µM 98% | [13]; at 33.0 µM 95% | [13]; at 100.0 µM 98% | [14]; at 33.0 µM 98% | [14]; at 100.0 µM 98% | [15]; at 50.0 µM 89.8% | [16]; at 33.0 µM 98% | [16]; at 100.0 µM 97%
inactive: [1]; at 1.2 µM 2% | [1]; at 3.7 µM 3% | [1]; at 11.0 µM 32% | [2]; at 1.2 µM 6% | [2]; at 3.7 µM 2% | [2]; at 11.0 µM 14% | [3]; at 1.2 µM 0% | [3]; at 3.7 µM -1% | [3]; at 11.0 µM 16% | [4]; at 1.2 µM 13% | [4]; at 3.7 µM 8% | [4]; at 11.0 µM 14% | [5]; at 1.2 µM 6% | [5]; at 3.7 µM -29% | [5]; [17] 38% | [5]; [18] 38% | [6]; at 1.2 µM -1% | [6]; at 3.7 µM 2% | [6]; [17] 26% | [6]; at 11.0 µM 16% | [6]; [18] 26% | [7]; at 1.2 µM 3% | [7]; at 3.7 µM 7% | [7]; at 11.0 µM 25% | [8]; [17] 65% | [8]; [18] 65% | [9]; at 1.2 µM 5% | [9]; at 3.7 µM 11% | [9]; at 11.0 µM 25% | [10]; [17] 5% | [10]; [18] 5% | [11]; at 1.2 µM 1% | [11]; at 3.7 µM 1% | [11]; [17] 8% | [11]; at 11.0 µM 2% | [11]; [18] 8% | [12]; at 1.2 µM 1% | [12]; at 3.7 µM 3% | [12]; at 11.0 µM 22% | [13]; at 1.2 µM -4% | [13]; at 3.7 µM -1% | [13]; at 11.0 µM 13% | [14]; at 1.2 µM 2% | [14]; at 3.7 µM 1% | [14]; at 11.0 µM 26% | [15]; [17] 24% | [15]; [18] 24% | [16]; at 1.2 µM 3% | [16]; at 3.7 µM 15% | [16]; at 11.0 µM 42%

COc1ccc(C(C)c2cc3c(cc2OC(C)O)OCO3)cc1 (stereo unspecified)
inactive: [1]; at 1.2 µM -2% | [1]; at 3.7 µM -3% | [1]; at 11.0 µM -1% | [1]; at 33.0 µM 1% | [2]; at 1.2 µM -2% | [2]; at 3.7 µM -3% | [2]; at 11.0 µM -4% | [2]; at 33.0 µM -4% | [3]; at 1.2 µM 0% | [3]; at 3.7 µM 15% | [3]; at 11.0 µM 15% | [3]; at 33.0 µM 33% | [3]; at 100.0 µM 36% | [4]; at 1.2 µM -3% | [4]; at 3.7 µM -2% | [4]; at 11.0 µM -3% | [4]; at 33.0 µM -2% | [5]; at 1.2 µM -6% | [5]; at 3.7 µM -46% | [5]; [17] 4% | [5]; at 11.0 µM 26% | [5]; at 33.0 µM 3% | [5]; [18] 11% | [5]; at 50.0 µM 18.8% | [6]; at 1.2 µM -3% | [6]; at 3.7 µM -2% | [6]; [17] 3% | [6]; at 11.0 µM -1% | [6]; at 33.0 µM -2% | [6]; [18] 31% | [6]; at 50.0 µM 0.2% | [7]; at 1.2 µM -1% | [7]; at 3.7 µM -2% | [7]; at 11.0 µM -1% | [7]; at 33.0 µM 4% | [7]; at 100.0 µM 69% | [8]; [17] 2% | [8]; [18] 37% | [8]; at 50.0 µM 58.5% | [9]; at 1.2 µM 4% | [9]; at 3.7 µM 1% | [9]; at 11.0 µM 2% | [9]; at 33.0 µM 1% | [9]; at 100.0 µM 38% | [10]; [17] 3% | [10]; [18] 1% | [10]; at 50.0 µM -31.5% | [11]; at 1.2 µM 0% | [11]; at 3.7 µM 6% | [11]; [17] 7% | [11]; at 11.0 µM 20% | [11]; at 33.0 µM 43% | [11]; [18] 52% | [11]; at 50.0 µM 25.4% | [11]; at 100.0 µM 64% | [12]; at 1.2 µM 3% | [12]; at 3.7 µM -1% | [12]; at 11.0 µM -2% | [12]; at 33.0 µM -2% | [12]; at 100.0 µM 32% | [13]; at 1.2 µM -2% | [13]; at 3.7 µM -3% | [13]; at 11.0 µM -1% | [13]; at 33.0 µM 1% | [14]; at 1.2 µM -3% | [14]; at 3.7 µM -1% | [14]; at 11.0 µM 5% | [14]; at 33.0 µM 25% | [15]; [17] -1% | [15]; [18] 52% | [15]; at 50.0 µM 50.6% | [16]; at 1.2 µM -2% | [16]; at 3.7 µM 4% | [16]; at 11.0 µM 7% | [16]; at 33.0 µM 18%
active: [1]; at 100.0 µM 89% | [2]; at 100.0 µM 88% | [4]; at 100.0 µM 95% | [5]; at 100.0 µM 96% | [6]; at 100.0 µM 87% | [13]; at 100.0 µM 92% | [14]; at 100.0 µM 92% | [16]; at 100.0 µM 90%
